# Screening data from PubChem.
# Mtb FBA inh: inhibitors of M. tuberculosis fructose-bisphosphate aldolase | P9WQA3 | purified M. tuberculosis FBA, fluorescence read-out | inhibition, % at 1 µM | hit rate 2.3% among 360,000 | AID 588726; in the data active means inhibition above about 27%;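 further: 0% = vehicle and 100% = reference inhibitor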
# Target sequence (P9WQA3 whole entry, looked up): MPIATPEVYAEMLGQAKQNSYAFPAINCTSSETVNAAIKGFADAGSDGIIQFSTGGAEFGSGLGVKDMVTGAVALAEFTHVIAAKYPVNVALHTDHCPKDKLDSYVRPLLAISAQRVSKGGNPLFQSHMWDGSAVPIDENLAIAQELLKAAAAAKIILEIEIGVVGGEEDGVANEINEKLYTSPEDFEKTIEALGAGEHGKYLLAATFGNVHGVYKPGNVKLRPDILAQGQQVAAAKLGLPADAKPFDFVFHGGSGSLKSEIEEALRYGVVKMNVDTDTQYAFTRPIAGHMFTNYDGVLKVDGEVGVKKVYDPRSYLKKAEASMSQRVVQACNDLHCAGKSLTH
# CCHF vOTU inh: blocks the CCHF virus ovarian tumor domain protease. CCHFV vOTU protease, Pep-AMC fluorescence. inhibition, % at 11.5 µM. hit rate 0.55% among 370,000. AID 651958; further: 0% = vehicle wells with enzyme and 100% = no enzyme wells
# RecA intein inh: blocks M. tuberculosis RecA intein splicing. inhibition, % (test concentration not listed). P9WHJ3. hit rate 0.75% among 290,000. AID 2221. cell-free RecA intein splicing, fluorescence; in the data active means inhibition above about 30%;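 further: 0% = vehicle wells and 100% = reference inhibitor control wells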
# GDH-TPI inh: counter-screen for M. tuberculosis FBA inhibitors: GDH-TPI coupled enzymes | GDH-TPI coupled enzyme counterscreen, NADH absorbance | inhibition, % at 4.8 µM | hit rate 1.2% among 360,000 | AID 588335;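 further: 0% = DMSO wells and 100% = wells lacking the enzyme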
# Numbers without * were called inactive; i = inactive; . = no result given; + = active, no number. Shown are actives, neighbours in structure and some others; about 4.2% of the full set was active somewhere. Unless noted, no stated cut-off is given here; in the data, active means inhibition above about 30%; inactive means the rest.
SMILES,Mtb FBA inh,CCHF vOTU inh,RecA intein inh,GDH-TPI inh
Cc1ccc(/C=N/NC(=O)c2cc3c(s2)CCCC3)o1,2,12,.,40*
COc1ccc2sc(-c3ccc(N(C)C)cc3)c(C#CCCO)c2c1,+,-148,.,19
COc1ccc2[nH]c(C(=O)O)c(NS(=O)(=O)c3ccc(OC)c(OC)c3)c2c1,11,7,3,4
CCOc1ccc(CCN2C(=S)N([C@@H](Cc3ccc(O)cc3)CN3CCC[C@@H]3CN3C(=S)NC[C@@H]3Cc3ccccc3)C[C@@H]2Cc2ccccc2)cc1,3,14,.,.
c1ccc(C2CCC(N3CCN(c4ccccc4)CC3)CC2)cc1 (centres undefined),2,.,2,3
Cc1ccnc(NC(=O)CS(=O)(=O)Cc2ccccc2)c1,3,9,-5,8
Cn1c(=O)c2cc(NC(=O)NCCc3ccccc3)ccc2n1Cc1cccc(C(F)(F)F)c1,130*,-48,.,6
O=C(CCCN1C(=O)/C(=C\c2cccs2)SC1=S)NNC(=O)c1ccncc1,-4,3,2,11
CSc1ccc(-c2cccc3nncn23)cc1,+,-165,.,24
CCCc1[nH]nc2c1C(c1ccc(OCCN3CCOCC3)c(OC)c1)C(C#N)=C(N)O2 (centres undefined),5,9,32*,10
CCNC(=O)c1cc2c(=O)n3cccc(C)c3nc2n(Cc2ccc(C)cc2)c1=N,112*,-95,i,4
O=C(Nc1ccccc1Cc1ccccc1)c1ccncc1,2,10,0,-2
O=C(Nc1nc2c(s1)CCCC2=O)c1cnccn1,2,6,3,32*
CCc1ccc(NC(=O)C2CCN(S(=O)(=O)c3c(C)noc3/C=C/N(C)C)CC2)cc1,-4,16,-7,24
COc1ccc(-c2oc3ccc(-c4cc(OC)c(OC)c(OC)c4)cc3c2C(=O)c2ccc(OC)nc2)cc1,0,3,2,14
CCOc1cc(/C=N/N=C(/N)c2nonc2N)cc(Br)c1OCc1ccc(Cl)cc1,1,9,0,32*
C[C@H](O)CNC(=O)c1[nH]cnc1C(=O)Nc1ccc(CNC(=O)OC(C)(C)C)cc1,-2,3,.,9
COc1ccc(Cc2nnc(N/N=C/c3ccc(N(C)C)cc3)[nH]c2=O)cc1OC,-2,23,-1,78*
COc1ccc(/C=C/C(=O)c2ccc[nH]2)c(OC)c1OC,0,16,3,26
Fc1cccc(/C=N/Nc2ncnc3nc[nH]c23)c1,0,22,-6,42*
O=C1C=C(O)c2cccc3cccc1c23,-2,11,-5,31*
COc1cccc(NC(=S)/C(=C(\[O-])c2ccc(C)c([N+](=O)[O-])c2)[n+]2ccccc2)c1,-11,-20,37*,10
O=C1CCC(C(=O)OCc2nnc(-c3ccccc3)o2)=NN1,-4,10,1,-8
Cc1c(S(=O)(=O)NC2CCCCCC2)c(=O)n(C)c(=O)n1C,-3,25,-2,8
N=c1oc2ccccc2cc1C(=O)Nc1ccc(F)cc1,64*,-10,0,4
SMILES,Mtb FBA inh,CCHF vOTU inh,RecA intein inh,GDH-TPI inh
COC(=O)[C@@H]1N=C(c2ccc(OC)cc2)O[C@]12C(=O)N(Cc1cn(-c3ccccc3)nn1)c1cccc(Cl)c12,.,3,.,.
CCOC(=O)c1nc2c(=O)n(C)c(=O)n(C)c2n(C)c1=O,18,-18,-6,16
Cc1ccc(N=Nc2c(N)nn3c(C)cc(C)nc23)cc1,-7,9,-3,40*
C[N+]1=C(/C=C/Nc2ccccc2Cl)C(C)(C)c2ccccc21,0,-2,4,36*
COc1cccc(/C=N\N2CCN(c3ccc(C)cc3)CC2)c1O,.,-5,.,.
COC(=O)c1ccc2c(c1)C(C)(C)C(/C=C/c1ccccc1O)=[N+]2C,15,-45,.,4
Cc1cccc(OCC(=O)Nc2ccc3c(C)cc(=O)oc3c2)c1,15,-15,0,15
CC1=CN2C(=NC(=O)CC2(C)C(=O)N(CC(=O)NC2CCCC2)Cc2ccccc2)C=C1 (centres undefined),124*,-120,-3,-2
COc1cccc2c(=O)c3c(cnn3C)n(C)c12,+,-187,i,1
CC(C)CCOc1ccc(C(=O)NNC(=O)CNC(=O)c2ccccc2F)cc1,-2,11,.,5
CCn1c(-c2ccccc2)c(C(=O)O)c2ccccc21,28*,10,1,-1
COc1ccc(CCNC(=O)c2cnc3scc(C)n3c2=O)cc1OC,5,-4,0,33*
O=c1/c(=C/c2ccco2)sc2n1CN(c1ccccc1)CN=2,-3,15,1,32*
O=S(=O)(N/N=C/c1ccc(N2CCOCC2)cc1)c1ccc(Br)cc1,1,1,3,36*
Cc1ccc(C)c(S(=O)(=O)N2CCN(C(C(=O)Nc3ccc(F)cc3)c3ccccc3)CC2)c1 (centres undefined),3,-4,1,9
COc1ccc(/C=N/NC(=O)c2ccc(O)cc2O)cc1CSc1ccccn1,-1,10,4,38*
Cc1cc(=O)oc2cc(OCC(=O)N3C[C@H]4C[C@@H](C3)c3cccc(=O)n3C4)c(Cl)cc12,8,-1,-4,13
COc1cc(/C=N/NC(=O)C(=O)NCC2CCCO2)ccc1O (centres undefined),-2,25,0,38*
O=C(CSc1n[nH]c(=O)n1C1CC1)c1c[nH]c2ccccc12,-1,9,.,23
CCCCOc1ccc(C(=O)C(CN2CCOCC2)c2ccccc2)cc1 (centres undefined),-8,8,32*,13
COc1ccc([N+](=O)[O-])cc1-c1[nH]c(-c2ccc(C(=O)O)cc2)nc1-c1ccccc1,3,14,2,37*
COC(=O)Cn1c(O)c(N=NC(=O)CNC(=O)c2ccncc2)c2ccccc21,1,19,2,38*
COc1ccccc1C(CNC(=O)C1CC(=O)N(Cc2ccc(C)cc2)C1)N1CCCC1 (centres undefined),-2,8,1,-8
O=C(/C=C\c1ccco1)Nc1nc(-c2ccccc2)cs1,-2,4,3,10
COc1ccc(-c2c(C)c3ccc(O)cc3oc2=O)cc1,+,-296,-51,23
SMILES,Mtb FBA inh,CCHF vOTU inh,RecA intein inh,GDH-TPI inh
CCOC(=O)[C@@]12CCC3=C1N(CCC3)C(=O)[C@H](CC(=O)N1CCN(C(=O)C3CC3)CC1)C2,.,-8,.,.
COc1ccc2[nH]c(=O)c(CN(Cc3ccco3)Cc3nnnn3Cc3ccccc3)cc2c1,10,-7,-4,5
CCN1C(=O)/C(=C/N(C)C)c2ccccc21,-1,-15,1,37*
CC(CC(=O)Nc1ccc2c(c1)c(=O)n(C)n2Cc1ccc(F)cc1)C(F)(F)F (centres undefined),148*,-134,.,-4
COc1ccc(NC(=O)c2sc3nc(C)nc(N4CCOCC4)c3c2C)c(OC)c1,2,3,-5,15
Cc1ccc(C2=NOC3(CC(=O)N(c4ccccc4)C3=O)C2)cc1 (centres undefined),1,-10,-1,10
